Consider seven molecules from the supplement of paper PMC11732987, “Enantioselective OTUD7B fragment discovery through chemoproteomics screening and high-throughput optimisation” (Communications Chemistry, 2025).

The assay deals with T1, VCPIP1 (UniProt Q96JH7).
T1 sequence (whole entry): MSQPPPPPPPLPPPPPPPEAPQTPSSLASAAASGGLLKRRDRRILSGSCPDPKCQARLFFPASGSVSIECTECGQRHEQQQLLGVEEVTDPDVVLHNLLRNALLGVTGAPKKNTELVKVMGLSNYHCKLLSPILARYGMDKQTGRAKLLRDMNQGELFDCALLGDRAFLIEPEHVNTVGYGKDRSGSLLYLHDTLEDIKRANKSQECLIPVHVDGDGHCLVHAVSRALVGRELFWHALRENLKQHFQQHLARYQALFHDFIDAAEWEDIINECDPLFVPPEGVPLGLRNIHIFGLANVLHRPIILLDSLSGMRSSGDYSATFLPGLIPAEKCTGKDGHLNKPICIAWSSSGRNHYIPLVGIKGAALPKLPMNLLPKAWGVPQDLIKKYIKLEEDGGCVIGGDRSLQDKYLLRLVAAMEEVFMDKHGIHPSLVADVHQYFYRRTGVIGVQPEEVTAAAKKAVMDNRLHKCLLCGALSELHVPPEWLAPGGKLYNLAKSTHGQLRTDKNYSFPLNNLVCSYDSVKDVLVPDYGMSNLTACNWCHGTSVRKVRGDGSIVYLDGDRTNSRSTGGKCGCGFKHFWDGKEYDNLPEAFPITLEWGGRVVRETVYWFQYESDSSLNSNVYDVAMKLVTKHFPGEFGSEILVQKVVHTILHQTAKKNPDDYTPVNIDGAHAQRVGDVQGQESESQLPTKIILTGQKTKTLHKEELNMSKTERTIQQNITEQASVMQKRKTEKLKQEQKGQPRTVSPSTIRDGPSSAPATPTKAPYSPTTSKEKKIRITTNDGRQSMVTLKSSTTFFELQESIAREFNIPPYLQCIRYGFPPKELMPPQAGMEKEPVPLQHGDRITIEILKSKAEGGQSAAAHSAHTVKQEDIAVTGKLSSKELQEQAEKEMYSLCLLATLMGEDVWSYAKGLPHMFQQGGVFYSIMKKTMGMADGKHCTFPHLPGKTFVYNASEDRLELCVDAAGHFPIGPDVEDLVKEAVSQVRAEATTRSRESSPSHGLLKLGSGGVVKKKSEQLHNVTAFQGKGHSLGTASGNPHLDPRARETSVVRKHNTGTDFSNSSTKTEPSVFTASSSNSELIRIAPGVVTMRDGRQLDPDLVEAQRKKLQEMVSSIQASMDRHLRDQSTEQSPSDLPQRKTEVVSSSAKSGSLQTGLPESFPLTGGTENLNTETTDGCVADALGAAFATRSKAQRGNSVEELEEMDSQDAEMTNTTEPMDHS
In words: log2 ratio of Biotin-Ahx-Ub-VS probe labelling (fragment/DMSO); higher = less target engagement (more negative = stronger competition), active = hit call of the paper (q ≤ 0.05, log2 ratio ≤ -1). The note with it: compound concentration: 200 uM; treatment time: 3 h. As for the experimental part: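 Competitive ABPP in HEK293T cell lysate. Lysates were treated with each chloroacetamide fragment at 200 µM for 3 h, then with Biotin-Ahx-Ub-VS (0.5 µM, 1 h), NeutrAvidin-enriched and analysed by diaPASEF LC-MS/MS. Protein LFQ was median-normalised; average log2 ratio is fragment/DMSO from an unpaired t-test (n=3 treated, n=44 DMSO). Hits: q ≤ 0.05, log2 ratio ≤ -1, unique peptides ≥ 2.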
For the molecule `N#Cc1cnn(-c2ccccc2)c1NC(=O)CCl`, the “log2 ratio of Biotin-Ahx-Ub-VS probe labelling” value (from here on “log2 ratio”) was -2.18 (active).

Consider `Cc1nc(CNC(=O)CCl)c2ccccn12.Cl`, for which the “log2 ratio” value was -0.406 (inactive).

Regarding `Cc1ccccc1C1(CNC(=O)CCl)CCOCC1`, the “log2 ratio” value was -0.843 (inactive).

As to `O=C(CCl)NC1(c2ccc3c(c2)OCCO3)CCCC1`, the “log2 ratio” value is -0.7 (inactive).

Regarding `O=C(CCl)NCc1ccc2c(c1)OCO2`, the “log2 ratio” value was -2 (active).

As to `COCC[C@@H](NC(=O)CCl)c1ccccc1`, the “log2 ratio” value is -0.654 (inactive).

With `Cc1ccc(CC(CO)CNC(=O)CCl)cc1` (configuration not stated), the “log2 ratio” value is -2.23 (active).
